Results published in the supplement of paper PMC10646978.
± gives the standard deviation.

Experiments:
Conditions in all cases: modulator concentration 10 µM
[1] = tested on: RAW-Dual (murine macrophage reporter line); experiment: NF-kB reporter (SEAP) activity fold change vs agonist alone; higher = enhanced NF-kB activity
In short: (§1)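 RAW-Dual murine macrophage reporter cells were plated at 50 000 per well in 384-well plates, pin-transferred compound to 10 μM final, and pre-incubated for 1 hour at 37 °C before a PRR agonist was added and the cells incubated overnight. NF-κB activity was read from supernatant SEAP with QUANTI-Blue at 620 nm absorbance, and IRF activity from Lucia luciferase with QUANTI-Luc by luminescence. Each signal was expressed as fold change by dividing by the mean agonist-only control on the same plate. Two replicate plates were averaged, with errors obtained by propagation.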

[2] = tested on: RAW-Dual (murine macrophage reporter line); experiment: IRF reporter (Lucia luciferase) activity fold change vs agonist alone; higher = enhanced IRF activity
In short: as §1

[3] = tested on: RAW-Dual (murine macrophage reporter line); experiment: viability score (confluency relative to resting cells, overnight) (fraction); higher = more viable, active = viable (0.7 or more)
In short: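 RAW-Dual macrophages in 384-well plates were incubated overnight with compound, final concentration 10 μM. Confluency images from IncuCyte were processed in IncuCyte software into two masks covering all imaged wells. The viability score is each well's confluency relative to resting cells, and a compound met the cutoff when both masks exceeded 70% of resting cells.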

[4] = agonist: CpG ODN 1826 0.5 ug/mL

SMILES | NF-kB reporter [1, 4] | NF-kB reporter ([1]; agonist: LPS 0.1 ug/mL) | NF-kB reporter ([1]; agonist: MPLA […]) | IRF reporter ([2]; agonist: 3'3'-cGAMP 10 ug/mL) | IRF reporter ([2]; agonist: LPS 0.1 ug/mL) | IRF reporter ([2]; agonist: MPLA […]) | viability score [3]
Brc1ccc2ncnc(NCc3cccnc3)c2c1 | 1.22 ± 0.069 | 1.31 ± 0.11 | 1.02 ± 0.04 | 0.329 ± 0.014 | 0.498 ± 0.047 | 0.641 ± 0.11 | 1 (active)
Cc1ccc2nc(C)c(NC(=O)c3ccc4ccccc4n3)c(=O)n2c1 | 0.787 ± 0.25 | 1.03 ± 0.14 | 0.823 ± 0.091 | 0.793 ± 0.04 | 1.02 ± 0.061 | 1.1 ± 0.23 | 0.994 (active)
c1ccc(CNc2nc(N3CCOCC3)nc(N3CCOCC3)n2)cc1 | 0.882 ± 0.24 | 0.947 ± 0.079 | 0.987 ± 0.081 | 0.758 ± 0.027 | 1.09 ± 0.12 | 1.24 ± 0.21 | 0.991 (active)
O=Cc1ccc(OCc2cccc([N+](=O)[O-])c2)c(Br)c1 | 0.777 ± 0.091 | 0.737 ± 0.057 | 1.09 ± 0.18 | 0.963 ± 0.045 | 1.4 ± 0.09 | 1.49 ± 0.12 | 1 (active)
O=C(Nc1ccccc1)NC1CCS(=O)(=O)C1 (stereo unspecified) | 1.02 ± 0.096 | 1.09 ± 0.1 | 0.998 ± 0.042 | 0.97 ± 0.054 | 0.889 ± 0.16 | 0.88 ± 0.18 | 0.995 (active)
O=S(=O)(C=Cc1ccccc1)NCc1ccccc1 | 0.933 ± 0.15 | 1.03 ± 0.083 | 0.953 ± 0.085 | 1.03 ± 0.028 | 1.28 ± 0.13 | 1.61 ± 0.37 | 0.97 (active)
Nc1nc2ccc(OC(F)(F)F)cc2s1 | 0.955 ± 0.13 | 1.09 ± 0.3 | 1.02 ± 0.059 | 1.07 ± 0.044 | 1.15 ± 0.24 | 0.928 ± 0.14 | 0.965 (active)
CS(=O)(=O)c1cccc(C[C@H](NC(=O)c2c(Cl)cc3c(c2Cl)CCN(C(=O)c2ccc4ccoc4c2)C3)C(=O)O)c1 | 1.12 ± 0.17 | 1.22 ± 0.23 | 1.97 ± 1.1 | 1.07 ± 0.084 | 1.37 ± 0.41 | 1.31 ± 0.1 | 0.983 (active)
CC(Cc1ccc(O)c(O)c1)(NN)C(=O)O (stereo unspecified) | 0.957 ± 0.083 | 0.979 ± 0.076 | 0.877 ± 0.083 | 0.952 ± 0.03 | 1.24 ± 0.15 | 1.38 ± 0.18 | 1 (active)
O=C1CCC(N2C(=O)c3ccccc3C2=O)C(=O)N1 (stereo unspecified) | 1.13 ± 0.088 | 1.03 ± 0.16 | 1.04 ± 0.12 | 1.11 ± 0.25 | 0.897 ± 0.054 | 0.863 ± 0.067 | 0.999 (active)
Cc1ccc(S(=O)(=O)O)cc1.NC(=O)c1cccc2cn(-c3ccc([C@@H]4CCCNC4)cc3)nc12 | 0.0798 ± 0.0034 | 0.142 ± 0.017 | 0.372 ± 0.027 | 0.041 ± 0.0076 | 0.0678 ± 0.01 | 0.0808 ± 0.016 | 0.881 (active)
O=C(c1ccccc1)C1OC1(CBr)c1ccccc1 (stereo unspecified) | 1.06 ± 0.06 | 0.76 ± 0.052 | 0.663 ± 0.039 | 0.0937 ± 0.0033 | 0.69 ± 0.072 | 0.913 ± 0.17 | 0.833 (active)
COc1ccc(C(C)(C#N)CC#N)cc1 (stereo unspecified) | 1.11 ± 0.089 | 0.941 ± 0.1 | 1.04 ± 0.1 | 1.06 ± 0.035 | 1.29 ± 0.19 | 1.47 ± 0.31 | 1.03 (active)
